# TDP1 cell noCPT = qHTS for Inhibitors of human tyrosyl-DNA phosphodiesterase 1 (TDP1): qHTS in cells in absence of CPT; DT40 Tdp1-/- hTDP1 cells, no CPT, ATP luminescence, 48 h; Potency, µM (series often up to 46.2 µM), for inactives: top-dose activity change, negative = growth inhibition, hits mostly inhibitors; hit rate 15% among 420,000; note: potency is the fitted concentration of half-maximal effect; % is set by controls: 0 for no effect and ±100 for the full control effect; nearly all actives have a fitted effect of over 55% in size
#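 DT40 Tdp1-/-;hTDP1 cells, no CPT (DMSO vehicle only), 400 cells/well; compounds pin-transferred; ≥48 hr, 37 °C; CellTiter-Glo 30 min RT dark, luminescence read.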
# IL1B secr inh = inflammasome signaling inhibition, IL-1 beta readout. THP-1 LPS/ATP IL-1B secretion, AlphaLISA, 16 h; hits give low values. activity change, % at 57.5 µM. hit rate 4.7% among 360,000; in the data active = activity change below about -50%; inconclusive = mostly about -30% to -49%; note: % is set by controls: 0 for no effect and ±100 for the full control effect
#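 Secreted IL-1B measured by AlphaLISA bead assay after 16 h compound exposure of THP-1 cells; compounds (final up to 57.5 uM) added 1 h before LPS (250 ng/mL) and ATP (1.25 mM) stimulation; lower signal means less secretion.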
# HepG2 tox = counter-screen for TGF-b inhibitors: cytotoxicity in HepG2 cells. HepG2 CAGA-GFP viability, ATP luminescence, 18 h. Potency, µM (titrated, usually from 46.1 µM), without a hit: top-dose activity change, negative = cytotoxicity, hits mostly cytotoxic. hit rate 0.76% among 410,000. AID 588856; note: potency is the fitted concentration of half-maximal effect
#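 HepG2 CAGA-GFP cells (1000/well, DMEM with 1% FBS) received compound, then TGF-beta at 500 pg/mL final, and were incubated 18 hours at 37 degrees C. Viability was read by CellTiter-Glo luminescence. Media-only wells were set as complete cell-killing and DMSO as no toxicity.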
# TGFb SMAD3 inh = blocks TGF-b signaling | HepG2 CAGA-GFP TGF-b/SMAD3 reporter, GFP fluorescence, 18 h; TGF-beta stimulated, 500 pg/mL final | Potency, µM (doses to about 46.1 µM), inactives show at the highest dose activity, negative = inhibition, hits mostly inhibitors | hit rate 1.2% among 410,000; note: potency is the fitted concentration of half-maximal effect; % is set by controls: 0 for no effect and ±100 for the full control effect; nearly all actives have a fitted effect of over 65% in size
#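 First, reporter cells (HEPG2 CAGA-GFP) rested 2 h at 37 degrees C. Next, compounds were pinned in and TGF-beta added to 500 pg/mL final. After 18 h, GFP was imaged per cell and summed per well.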
# TDP1 cell CPT = DT40-hTDP1 cell growth loss with CPT; Potency, µM (highest dose often 46.2 µM), inactives show at the top dose activity change, negative = growth inhibition, actives largely listed as inhibitors; chicken DT40 Tdp1-/-;hTDP1 cells + 20 nM CPT, ATP luminescence, 48 h; hit rate 12% among 420,000; AID 686979; note: potency is the fitted concentration of half-maximal effect; % is set by controls: 0 for no effect and ±100 for the full control effect; nearly all actives have a fitted effect of over 55% in size
#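 Cell growth measured by CellTiter-Glo luminescence after a minimum 48 h, 37 C compound exposure with 20 nM CPT in Tdp1-knockout DT40 cells stably expressing hTDP1, seeded 400/well; qHTS titration format.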
# ASM inhibitor = blocks human secretory acid sphingomyelinase. placental ASM, HMU-PC fluorogenic substrate, 60 min. P17405. Potency, µM (doses to about 57.5 µM), for inactives: at the highest dose activity change, negative = inhibition, hits mostly inhibitors. hit rate 0.006% among 340,000; note: potency is the fitted concentration of half-maximal effect
# Target sequence (P17405 47-631 limits assumed): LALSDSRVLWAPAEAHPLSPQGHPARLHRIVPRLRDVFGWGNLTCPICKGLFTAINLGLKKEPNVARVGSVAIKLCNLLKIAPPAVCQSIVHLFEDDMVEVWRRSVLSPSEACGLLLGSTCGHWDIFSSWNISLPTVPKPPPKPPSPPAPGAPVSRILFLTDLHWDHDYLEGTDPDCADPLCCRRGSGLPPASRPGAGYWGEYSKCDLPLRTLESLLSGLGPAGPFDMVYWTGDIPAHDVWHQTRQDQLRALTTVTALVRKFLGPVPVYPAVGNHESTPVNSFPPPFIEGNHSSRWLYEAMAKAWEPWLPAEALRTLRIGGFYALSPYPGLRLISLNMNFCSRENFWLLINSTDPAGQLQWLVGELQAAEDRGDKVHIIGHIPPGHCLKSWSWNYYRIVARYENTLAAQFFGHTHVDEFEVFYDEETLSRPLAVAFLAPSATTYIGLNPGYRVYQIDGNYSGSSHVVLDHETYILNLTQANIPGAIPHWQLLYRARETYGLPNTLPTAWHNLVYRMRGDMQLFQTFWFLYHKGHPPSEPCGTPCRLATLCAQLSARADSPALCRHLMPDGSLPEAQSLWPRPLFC
#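 Human placenta-derived ASM enzyme was preincubated with compound for 10 minutes at room temperature, then given fluorogenic substrate HMU-PC0 (9 uM final) for 60 minutes at 37 °C; a pH 10 stop preceded fluorescence reading at Ex 386/Em 447 nm.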
# An asterisk follows results filed as active; i = inactive; ? = inconclusive; / = no result given; [ ] = dose if it differs, or a comment. Shown are actives, neighbours in structure and some others; about 19% of the full set was active somewhere. Unless noted, calls come from the whole dose curve; as a rule, active = well fitted curve in the direction sought with a large enough effect; inconclusive = small, poorly fitted or top-dose-only effect, or another doubt; inactive = no such curve, though single readings can be large; an effect the other way counts as inactive or inconclusive.
SMILES,TDP1 cell noCPT,IL1B secr inh,HepG2 tox,TGFb SMAD3 inh,TDP1 cell CPT,ASM inhibitor
CCOC(=O)N1CCC(NC(=O)c2ccc3c(c2)N=C(C)c2ccccc2S3)CC1,?,22,-10%,-14%,?,-1%
CC(C)n1cc(C(=O)c2ccccc2O)cc(C#N)c1=O,1%,-3,-4%,22%,-23%,-3%
COc1cc(CNC(C)c2ccccc2)cc(Cl)c1OCC(=O)Nc1ccccc1 (configuration not stated),26µM*,0,-3%,-16%,9.2µM*,-4%
COc1cc(C(=O)NCc2cccs2)ccc1OCc1c(C)noc1C,?,-1,-13%,21%,-4%,-1%
CCN1CCN(c2ncc(C(=O)Nc3cc(Cl)c(OC)cc3OC)c3ccccc23)CC1,21µM*,-12,1%,0%,?,-2%
O=C(Cn1cncn1)N1CCOc2ccc(CN3CCN(c4ccccc4)CC3)cc2C1,3%,/,/,/,14%[9.04 µM],/
COCOc1cccc(CN2CCC(C)(Oc3ccc(C(C)=O)cc3)C2)c1 (configuration not stated),?,-8,-30%,20%,?,/
Cc1cccc(CCN2CCN=C2N(C)C)c1,-6%,8,0%,-1%,-7%,4%
CC(C)c1ccc(C2C3=C(CC(C)(C)CC3=O)NC3=C2C(=O)c2ccccc23)cc1 (configuration not stated),?,?,-10%,?,21µM*,-28%
COc1ccc(C2=NC(C(F)(F)F)(C(F)(F)F)c3c(n(C)c(=O)n(C)c3=O)N2)cc1,18µM*,-8,-5%,?,15µM*,5%
COc1ccc(/C=N\NC(=O)c2ccccc2F)cc1COc1ccc(F)cc1,?,35,-13%,-11%,?,-3%
Cc1ccc(C)c(S(=O)(=O)N2CCN(C(=O)c3ccccc3Cc3ccccc3)CC2)c1,?,-59*,6%,?,11%,-4%
CCCc1nc2ccc(C)cn2c1Cc1ccsc1,9.2µM*,36,-3%,-4%,13µM*,/
CCc1ccc2oc(C(=O)NCCc3ccc(S(N)(=O)=O)cc3)cc(=O)c2c1,-16%,14,-15%,-17%,-3%,0%
CC(=O)Nc1ccccc1-c1nc2ccccc2n(CC(=O)c2ccc(C)c(C)c2)c1=O,?,/,-7%,22%,21µM*,/
CCc1cccc(C)c1NC(=S)NCc1ccc2c(c1)cc(C)n2C,16µM*,-24,-46%,-16%,21µM*,-7%
CN(Cc1ccccc1)c1nccn2ccnc12,?,41,-21%,-2%,?,/
N#CN=c1snc(-c2ccccc2Cl)n1-c1ccc(F)cc1,?,/,-1%,5%,?,/
Cc1ccc(CN2CCCn3nc(C(=O)NCCC(C)C)cc3C2=O)cc1,-23%,/,5%,-12%,-19%,/
COc1cccc(NC(=O)CN(C)C(=O)c2ccc3ccccc3c2)c1,2%,17,-3%,24%,-3%,-1%
Cc1cc(C)c(NC(=O)CN(C)S(=O)(=O)c2ccc3c(c2)n(C)c(=O)c(=O)n3C)c(C)c1,10%,-24,3%,-5%,?,-1%
COc1ccc(-c2c(-c3cc(OC)cc(OC)c3)n(C)c3ccc(Br)cc23)cc1,-24%,-1,-13%,2%,-2%,22%
CCN1c2ccccc2-c2nc3ccccc3n2C1c1ccccn1 (configuration not stated),16µM*,-17,7%,-15%,?,i
COc1ccc(N2CCN(C(=O)CCn3nc(C)c(S(=O)(=O)N4CCCC4)c3C)CC2)cc1,?,/,-14%,-15%,?,/
O=C1C2C3C=CC(C3)C2C(=O)N1c1ccc(Cc2ccncc2)cc1 (configuration not stated),13µM*,17,-19%,?,?,6%
SMILES,TDP1 cell noCPT,IL1B secr inh,HepG2 tox,TGFb SMAD3 inh,TDP1 cell CPT,ASM inhibitor
COc1ccc(CCC2=NCCN2C(CC(C)C)c2nc3ccccc3[nH]2)cc1 (configuration not stated),16µM*,0,-12%,4%,21µM*,/
O=C(CCC(=O)NCc1ccccc1)NCc1ccccc1,-4%,23,-2%,4%,1%,0%
CCC1CN(C(=O)N2CCC(C(=O)NCc3cccc(F)c3)CC2)c2cc(C)ccc2O1 (configuration not stated),16µM*,/,-23%,?,21µM*,/
O=C(Cc1c(F)cccc1Cl)Nc1ccccc1N1CCCCC1,?,15,-19%,?,16µM*,-4%
N#CCc1c(C#N)c(N)nc(N2CCN(S(=O)(=O)c3ccccc3)CC2)c1C#N,16µM*,-18,-42%,?,8.2µM*,8%
CN(C)CC(C)(O)c1ccc2c(c1)CN(Cc1cccn1-c1cccnc1)CCO2 (configuration not stated),-13%,/,/,/,19%[9.04 µM],/
Cc1ccccc1N=C(c1ccccc1)C1C(=O)c2ccccc2C1=O,10µM*,-19,-3%,?,10µM*,/
CC(C)(CCc1ccccn1)C(=O)C(CCc1ccccn1)CCc1ccccn1,?,-55*,1%,-12%,?,2%
CCN(CC)S(=O)(=O)c1cc(NC(=O)CO/N=C(\N)c2ccccc2Cl)ccc1C,?,0,-7%,-1%,?,1%
N#CCCN(NC(=O)OCc1ccccc1)C(=O)OCc1ccccc1,-21%,0,7%,-3%,-22%,3%
Cc1c(C)n(Cc2ccccc2)c2ccc(C(=O)N3CCN(c4ccc(F)cc4)CC3)cc12,16µM*,/,-45%,?,?,/
CNC(=S)N/N=C/c1c(Cl)cccc1Cl,?,-1,-12%,-29%,?,2%
COc1cc(-c2cc(OC)c3c(C)oc(C)c3c(=O)c2)ccc1OC(=O)c1ccccc1C,8.2µM*,/,-19%,0%,5.2µM*,/

# High-throughput results (PubChem BioAssay)
